The supplement of paper PMC6555819

Experiments:
Assay in all cases: PBM binding z-score (relative to random genomic background probes); higher = stronger binding; sequences stand for … in GC…GCGATTGACAGCGTAGAATGAAGG
[1] = system: RARb homodimer (NR concentration 270 nM)
Method in brief: (§1)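 Binding z-scores were set against random background probes. The data came from custom Agilent 4×180K protein-binding microarrays carrying double-stranded probes with 34-nt variable regions, incubated 1 h with ligand-free nuclear receptor dimers. Partner-specific antibodies detected binding, and scanned fluorescence was regression-normalized.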

[2] = system: RARg:RXRa (NR concentration 270 nM, RXRa partner concentration 90 nM)
Method in brief: as §1

[3] = system: RARg homodimer (NR concentration 270 nM)
Method in brief: as §1

[4] = system: RXRa DBDmut IVT, anti-RXR (DBD mutation: RXRa K156A/R161A, NR concentration 90 nM)
Method in brief: as §1

[5] = system: RXRa homodimer (NR concentration 180 nM)
Method in brief: as §1

[6] = system: THRa:RXRa (NR concentration 90 nM, RXRa partner concentration 90 nM)
Method in brief: as §1

[7] = system: THRa homodimer (NR concentration 90 nM)
Method in brief: as §1

[8] = system: VDR homodimer (NR concentration 270 nM)
Method in brief: as §1

Sequence | PBM binding z-score [1] | PBM binding z-score [2] | PBM binding z-score [3] | PBM binding z-score [4] | PBM binding z-score [5] | PBM binding z-score [6] | PBM binding z-score [7] | PBM binding z-score [8]
ACTCGGAGGACAAAGGTTAGAGCTACGCCAGTGA | 1.89 | 2.94 | 1.93 | 0.75 | 1.7 | 1.76 | -0.114 | 0.17
ACTATTAGGTGAGACGAGGGCAACCGATAGGTTG | 1.7 | 1.03 | 1.43 | 0.288 | 0.97 | 3.84 | 0.802 | 1.07
CGAACTTGGTCATCCAGGACAGTGAATACATTGA | 0.498 | 0.874 | 1.24 | 0.427 | 0.551 | 1.91 | 1.02 | 0.3
TGTTGTAGATCAATAGAGGTTAAGAAAGTGCGCT | 1.3 | 1.06 | 0.973 | -0.255 | 1.25 | 2.39 | -0.0243 | 0.759
TCTCCTAGGTCAACGATGGTCAGCTAATCTGCTA | 3.61 | 4.5 | 5.72 | 1.41 | 3.49 | 3.32 | 1.59 | 0.166
ATCTCTAGGTAAAAGTTCAGTGATTCCCGAGGAT | 2.44 | 1.69 | 2.11 | 0.773 | 1.47 | 1.2 | 0.435 | 1.8
AGAATGAGGTTATACGTAGATCAGGGACGAAAGT | 0.962 | 1.77 | 1.35 | 1.87 | 2.14 | 2.39 | 0.878 | 1.06
CCGACTGGAGCATAAGGTTACCATAAGCCAGCCC | 1.28 | 0.447 | 0.266 | 0.0357 | 0.901 | 1.96 | 1.77 | 0.144
CCTCACGGGTCACTCCAGGTTATAGCATCGGAGT | 3.09 | 4.28 | 4.2 | 1.49 | 4.07 | 4.79 | 0.721 | 1.94
TCTATTAGTTGTAGGGCAACCGACGAGTCCGTTT | 0.489 | 0.147 | 0.469 | 1.17 | 0.403 | 0.112 | 0.0984 | 1.13
GAAGACAGGTGAAACGCAGGTAACTCAGGGTGGC | 0.467 | 0.851 | 0.0189 | -0.671 | 0.66 | 1.49 | -0.0479 | -0.373
GGACCGAGGGCAAAGTTGATAGCATCTGTCGACG | 1.42 | 2.15 | 1.79 | 2.07 | 2.15 | 1.04 | -0.484 | 1.07
CCTTACGGGTCACTGACAGGTTATTGCATTTGGA | 3.24 | 5.55 | 4.57 | 1.94 | 5.07 | 2.92 | 0.504 | 1.45
ATACCAAGGCGATCGTGAGGTCGTTGATACTAAC | 0.905 | 0.636 | 0.0519 | 0.303 | 0.794 | 2.26 | 1.5 | 1.85
CCTATTAGTTGACCATAAGGGCAACCTAAGCTCG | 2.22 | 1.47 | 1.24 | 0.437 | 0.949 | 2.16 | 1.8 | 0.755
AGAACGAGGGCAATGAGTTGTTAGCACGGGTGGC | 0.552 | 0.787 | 1.3 | 1.76 | 0.588 | 0.64 | -0.39 | 2.19
ACTAGCAGGCGAAGTTTGGGTCACTCAAACAAAG | 1.48 | 0.795 | 0.54 | -0.3 | 0.656 | 1.91 | 0.813 | -0.246
CCTTACGGGTCACGAGGTTATCGCACGACGAGCG | 4.01 | 6.31 | 5.55 | 1.96 | 7.47 | 3.72 | 1.12 | 2.04
TTTCGGAGGACACGAAGGTCAGAGCTTTCCAGAG | 3.81 | 3.45 | 4.21 | 0.363 | 2.22 | 3.06 | 1.45 | 1.86

Sequence | PBM binding z-score [1] | PBM binding z-score [2] | PBM binding z-score [3] | PBM binding z-score [4] | PBM binding z-score [5] | PBM binding z-score [6] | PBM binding z-score [7] | PBM binding z-score [8]
GAATATAGGTAATACAAGGTGAAAGTCCGATTGT | 1.27 | 0.944 | 0.872 | 0.644 | 0.89 | 4.2 | 1.38 | 0.435
TAACCAAGGTGAAGGTCGTTGATCCCTCTGTAGA | 1.83 | 1.4 | 1.38 | 0.174 | 1.87 | 2.32 | 0.878 | 0.809
CGAATTAGGTCAAGGACAGTGAATCTCCGCACGC | 3.29 | 3.94 | 4.46 | 1.46 | 2.97 | 3.53 | 2.81 | 0.373
TCATATAGGTAATACAGGTGGAAGTCGGCATCTA | 0.159 | 0.56 | 0.449 | 1.5 | 1.31 | 0.353 | 0.0491 | 0.547
ATCTGTAGGTAAAGATAGTTCAGTGAATGCAAAT | 0.933 | 0.435 | 0.657 | -0.108 | 0.326 | 0.527 | -0.0674 | 0.568
CGAACGAGGGCATGAGTTGATAGAAAATGCCGAT | 0.815 | 1.29 | 1.56 | 2.47 | 0.995 | 1.28 | -0.093 | 1.74
ACTAGTTGGTCAGCTGACGTCACACACAATTCGG | 0.958 | 0.549 | 0.913 | 0.433 | 0.459 | 0.178 | 0.155 | -0.472
CCTCCAAGGTCAAGGTCAGTGAAAGAGACTCGAA | 5.05 | 6.52 | 7.43 | 3.49 | 6.09 | 4.18 | 3.64 | 2.98
ATATGTAGGTTACATCCAGGTCATTCAGGCTATG | 3.23 | 3.8 | 2.4 | 1.19 | 2.91 | 4.23 | 3.46 | 2.88
AGTCATAGTTCAGGACGAGGTAACGTAAAGCACG | 1.82 | 2.66 | 2.61 | 0.51 | 1.39 | 3.35 | 1.67 | 0.515
CCTTACGGTTCACGAGGTTATAGCACGACGAGCG | 2 | 2.73 | 1.5 | 3.15 | 4.01 | 2.8 | 1.26 | 3.82
TCTAGATGGTCACGGAGGTCACACACGACGGGTA | 4.54 | 4.93 | 4.89 | 0.905 | 5.34 | 3.85 | 2.6 | 3.63
ATCTCTAGGTAAAAGTCCAGTGAATCCCGAGGAT | -0.174 | 0.275 | 0.393 | -0.403 | -0.00664 | 0.296 | 0.175 | 0.187
ACCGAAAGGTCGAAGGTGAGTATACCCACCCGAA | 2.51 | 4.53 | 4.2 | 1.35 | 5.27 | 2.11 | -0.114 | 0.383
TCATATAGGTAAAAGGTGAAAGTAGGTGTGGTAA | 2.04 | 2.13 | 1.16 | 2.18 | 3.34 | 2.19 | 0.852 | 0.549
TCTTGTAAATCAACAGGAGGTTAAGAAAGATCGA | 0.787 | 0.681 | 0.518 | 1.04 | 1.11 | 0.911 | -0.242 | 0.513
CCTACTGGGCCACGAAAGGTCTTTGATTCAGTGA | 1.03 | 0.285 | 0.261 | -0.372 | 0.067 | 1.06 | -0.141 | -0.432
ACTTACGGGTCATCGAGGTTATAGCACGCGTATA | 3.64 | 5.43 | 4.96 | 2.98 | 6.18 | 4.03 | 1.28 | 4.26
TGAATGAGGTTATAAGATCAGGAAACGTTGCAAA | 0.0307 | 1.61 | 0.861 | 0.926 | 2.21 | 1.77 | -0.0709 | 0.225

Sequence | PBM binding z-score [1] | PBM binding z-score [2] | PBM binding z-score [3] | PBM binding z-score [4] | PBM binding z-score [5] | PBM binding z-score [6] | PBM binding z-score [7] | PBM binding z-score [8]
TCGAGTAGGTTACCAAGGGGGCATTCAGCTTTCT | 1.98 | 4.64 | 1.87 | 1.26 | 1.98 | 2.16 | 0.891 | 2.16
CAAACTAGGTCACGAAAGCTCAAAGTCGAATGAC | 3.1 | 4.61 | 5.69 | 1.74 | 3.99 | 3.28 | 1.48 | 0.544
GCATATAGGTAGTACAAGGTGAAAGTCCGATTGT | 0.817 | 0.404 | 0.395 | 0.422 | 0.53 | 3.23 | 1.02 | 0.0912
AGAACGAGGGCACGTTGAGTTGATAGCAGAGTAG | 1.28 | 1.84 | 1.95 | 1.8 | 1.36 | 1.82 | 0.141 | 2.13
TCTAGTTGGTCCCGGAGGTCACACACGACGGGTA | 3.79 | 3.99 | 3.7 | 0.937 | 4.39 | 3.59 | 3.02 | 2.67
GCTTACGGGTCAAATGTTATAGCATGAATAGAAT | 2.6 | 4.88 | 4.02 | 2.4 | 5.86 | 2.54 | -0.146 | 1.1
GCGACTGGGGCATCAGCAGGTTACCAGAACTTAA | 0.768 | 0.911 | 0.328 | -0.241 | 0.262 | 0.858 | -0.159 | -0.517
TCTTATAGGTAAACAGGTGAAAGTCCGTAAGTTA | 0.802 | 0.615 | 0.392 | 1.1 | 0.864 | 0.793 | 0.397 | 0.462
TCTCAAAGTTCAAAGGTAACGTAAGTATCCACAC | 4.13 | 6.13 | 6.25 | 4.59 | 7.17 | 3.46 | 0.566 | 4.09
TTTAGCAGGCCAGAGGGTCACTCAAGAGGTACGG | 2.65 | 2.51 | 2.02 | -0.755 | 2.32 | 1.6 | -0.313 | 0.332
AATACAGGGTCATCGTAGTCCAGAGTACGCACAG | 3.56 | 5.76 | 4.86 | 3.42 | 6.39 | 4.18 | 1.83 | 4.22
TCTATTAGTTGAAAGGCAACCGACGAGTCCGTTT | -0.227 | 0.248 | 0.111 | 1.66 | 0.759 | 0.0956 | 0.0862 | 1.08
GCTGCTAGGTCAGGTTGGTCAGCTTACGGGTACG | 2.84 | 2.41 | 3.46 | 0.504 | 0.756 | 1.8 | 0.808 | 0.197
CCTTACGTGTCACTGACAGGTTATAGCATTTGGA | 1.37 | 1.71 | 1.21 | 0.934 | 0.941 | 0.816 | 0.847 | 0.842
TGTCCAAGTTCAAAGGTAACGTAAGTATCCACAC | 2.25 | 4.05 | 3.45 | 4.24 | 5.21 | 3.05 | 0.0637 | 4.33
TCATATAGGGAAATGCTAGGTGAAAGTCCGATCT | 0.336 | 0.235 | 0.101 | 1.66 | 0.678 | 0.846 | 0.365 | 0.19
AGAACGAGGGCACGCTGGGTTGATAGCAGAGTAG | 1.28 | 2.01 | 2.36 | 1.87 | 1.56 | 2.5 | 0.224 | 2.08
CCGACTGGGGCATAAGGTTACCCTAAGCCAGCCC | 1.42 | 1.27 | 0.806 | -0.487 | 1.07 | 1.79 | 1.55 | -0.217
CCGACTGGGGCAAAGGTTACCATTCTCAGTACGA | 2.08 | 3.4 | 1.6 | 0.683 | 3.26 | 1.66 | -0.246 | -0.419
